Experimental data published in the supplement of paper PMC8047044.
Several values for one entry are separate records, joined by “and”; a condition that tells them apart may be missing. Equal values may be shown once. Where a name gives a salt, the structure may show the parent alone.

Each molecule was assayed on Neuro-2a (assay: neurite formation score, plate-normalized to DMSO control mean 5.04 (score (0-8 scale)); higher = more or longer neurites). Settings: 1 µM.
Procedure: (§1)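 Neuro-2a mouse neuroblastoma cells in PLL-coated 96-well plates were pre-treated for 1 h in DMEM(+) with each kinase inhibitor at 1 µM, then switched to serum-free DMEM(-) with inhibitor to induce neurite outgrowth and fixed about 2-3 h later. Three blinded observers scored neurite formation from 0 (no neurites) to 8 (long neurites on almost all cells).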

Row | Structure (SMILES) | neurite formation score
1 | CCN1CCN(Cc2ccc(-c3cc4c(N[C@H](C)c5ccccc5)ncnc4[nH]3)cc2)CC1 | 2.57
2 | COc1cc2ncnc(Nc3ccc(O)c(Br)c3)c2cc1OC | 4.47
3 | O=c1c(O)c(-c2ccc(O)c(O)c2)oc2cc(O)cc(O)c12 [Quercetin] | 4.54
4 | COc1cc2ncnc(Sc3nnc(C)s3)c2cc1OC | 4.96
5 | COc1cc(Nc2c(C#N)cnc3cc(OCCCN4CCN(C)CC4)c(OC)cc23)c(Cl)cc1Cl [Bosutinib (SKI-606)] | 4.57
6 | C#Cc1cccc(Nc2ncnc3cc(OCCOC)c(OCCOC)cc23)c1 [Erlotinib Hydrochloride] | 4.57
7 | c1ccc2c(-c3cnn4cc(-c5ccc(N6CCNCC6)cc5)cnc34)ccnc2c1 | 5.14 and 4.47
8 | O=c1cc(N2CCOCC2)oc2c1ccc1ccccc12 | 4.8
9 | Cc1[nH]c(/C=C2\C(=O)Nc3ccc(S(=O)(=O)Cc4c(Cl)cccc4Cl)cc32)c(C)c1C(=O)N1CCC[C@@H]1CN1CCCC1 | 3.91
10 | C=CC(=O)Nc1cccc(Sc2nc(Nc3ccc(N4CCN(C)CC4)cc3)ncc2Cl)c1 | 4.91
11 | Cc1cc(Nc2cc(N3CCN(C)CC3)nc(/C=C/c3ccccc3)n2)n[nH]1 [ENMD-2076 L-(+)-Tartaric acid] | 3.8
12 | Cc1ccc(NC(=O)c2ccc(CN3CCN(C)CC3)cc2)cc1Nc1nc(-c2cccnc2)cs1 [Masitinib (AB1010)] | 4.24
13 | Cc1cn(-c2cc(NC(=O)c3ccc(C)c(Nc4nccc(-c5cccnc5)n4)c3)cc(C(F)(F)F)c2)cn1 [Nilotinib(AMN-107)] | 4.57

Each molecule was assayed on Neuro-2a in the same assay as above. Settings: 0.1 µM.
Procedure: as §1, with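 “at 0.1” for “at 1”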

Row | Structure (SMILES) | neurite formation score
14 | CCN1CCN(Cc2ccc(-c3cc4c(N[C@H](C)c5ccccc5)ncnc4[nH]3)cc2)CC1 | 4.54
15 | Cc1ccc(F)c(NC(=O)Nc2ccc(-c3cccc4[nH]nc(N)c34)cc2)c1 [Linifanib (ABT-869)] | 3.76
16 | CNCc1ccc(-c2cc(-c3nc(-c4ccc(S(=O)(=O)C(C)C)cc4)cnc3N)on2)cc1 | 3.25
17 | COc1cc2ncnc(Nc3ccc(O)c(Br)c3)c2cc1OC | 5.09
18 | O=c1c(O)c(-c2ccc(O)c(O)c2)oc2cc(O)cc(O)c12 [Quercetin] | 5.08
19 | Nc1nccc(-c2c(-c3ccc(F)cc3)ncn2C2CCCCC2)n1 | 5.58
20 | CC(C)Nc1cc(-c2c[nH]c(C(=O)N[C@H](CO)c3cccc(Cl)c3)c2)c(Cl)cn1 | 4.76
21 | COc1cc2ncnc(Sc3nnc(C)s3)c2cc1OC | 4.25
22 | Cc1[nH]nc2ccc(-c3cncc(OC[C@@H](N)Cc4ccccc4)c3)cc12 | 4.25
23 | O=S(=O)(NCCNC/C=C/c1ccc(Br)cc1)c1cccc2cnccc12 | 4.75
24 | CN(C)C(=O)c1cc2cnc(Nc3ccc(N4CCNCC4)cn3)nc2n1C1CCCC1 | 4.58
25 | Cc1cc(CN2CCN(c3c(Br)cnc4nc(-c5ccc(N6CCN(C)CC6)cc5)[nH]c34)CC2)no1 | 4.76
26 | CCS(=O)(=O)N1CC(CC#N)(n2cc(-c3ncnc4[nH]ccc34)cn2)C1 | 4.58
27 | Cc1ncc(CCCN(C)C)cc1Nc1ncc2c(n1)-c1ccc(C(F)(F)F)cc1NC(=S)C2 | 4.92
28 | COc1cc(Nc2c(C#N)cnc3cc(OCCCN4CCN(C)CC4)c(OC)cc23)c(Cl)cc1Cl [Bosutinib (SKI-606)] | 2.71
29 | O=C(CCCCCCC(=O)Nc1ccc(I)cc1)NO [4-iodo-SAHA] | 4.42
30 | C#Cc1cccc(Nc2ncnc3cc(OCCOC)c(OCCOC)cc23)c1 [Erlotinib Hydrochloride] | 5.21
31 | CSc1cccc(Nc2ncc3cc(-c4c(Cl)cccc4Cl)c(=O)n(C)c3n2)c1 | 3.92
32 | c1ccc2c(-c3cnn4cc(-c5ccc(N6CCNCC6)cc5)cnc34)ccnc2c1 | 2.42 and 4.42

Row | Structure (SMILES) | neurite formation score
33 | CNC(=O)c1ccc(C)c(-n2c(C)cc(OCc3ccc(F)cc3F)c(Br)c2=O)c1 | 2.21
34 | Cc1[nH]c(/C=C2\C(=O)Nc3ccc(S(=O)(=O)N(C)c4cccc(Cl)c4)cc32)c(C)c1C(=O)N1CCN(C)CC1 | 5.04
35 | O=c1cc(N2CCOCC2)oc2c1ccc1ccccc12 | 4.42
36 | CNC(=O)c1cc(Oc2ccc(NC(=O)c3cccc(C(F)(F)F)c3)cc2)ccn1 | 5.54
37 | Cc1[nH]c(/C=C2\C(=O)Nc3ccc(S(=O)(=O)Cc4c(Cl)cccc4Cl)cc32)c(C)c1C(=O)N1CCC[C@@H]1CN1CCCC1 | 5.04
38 | O=c1cc(-c2cccc3c2Sc2ccccc2S3)oc(N2CCOCC2)c1 | 1.92
39 | CC(C)[C@H](CO)Nc1nc(Nc2ccc(C(=O)O)c(Cl)c2)c2ncn(C(C)C)c2n1 [Purvalanol B] | 4.92
40 | C=CC(=O)Nc1cccc(Sc2nc(Nc3ccc(N4CCN(C)CC4)cc3)ncc2Cl)c1 | 4.71
41 | Cc1cc(Nc2cc(N3CCN(C)CC3)nc(/C=C/c3ccccc3)n2)n[nH]1 [ENMD-2076 L-(+)-Tartaric acid] | 4.76
42 | Cc1ccc(NC(=O)c2ccc(CN3CCN(C)CC3)cc2)cc1Nc1nc(-c2cccnc2)cs1 [Masitinib (AB1010)] | 4.38
43 | N#CC(=C(/N)Sc1ccccc1N)/C(C#N)=C(\N)Sc1ccccc1N | 5.71
44 | CC(C)(O)CC(=O)NCCn1ccc2ncnc(Nc3ccc(Oc4cccc(C(F)(F)F)c4)c(Cl)c3)c21 | 4.42
45 | CC(C)(C)c1nc(-c2cccc(NS(=O)(=O)c3c(F)cccc3F)c2F)c(-c2ccnc(N)n2)s1 | 5.25
46 | Cc1cn(-c2cc(NC(=O)c3ccc(C)c(Nc4nccc(-c5cccnc5)n4)c3)cc(C(F)(F)F)c2)cn1 [Nilotinib(AMN-107)] | 5.21
47 | CNC(=O)c1cc(Oc2ccc(NC(=O)Nc3ccc(Cl)c(C(F)(F)F)c3)c(F)c2)ccn1 [Regorafenib monohydrate] | 5.25
48 | Cc1cc(CS(=O)(=O)c2ccccc2)cc(OCc2ccc(CN3CCC[C@@H]3CO)cc2)c1 | 5.58
49 | CNC(=O)Nc1ccc(-c2nc(N3CC4CCC(C3)O4)c3cnn(C4CCC5(CC4)OCCO5)c3n2)cc1 | 4.75
50 | COc1cc2ncnc(Nc3cccc(Cl)c3)c2cc1OC | 5.54
